Out of some 5,500 compounds screened, about 2,000 (36%) were called active. Another 18% or so got no clear call; they are omitted. No stated cut-off is given here; in the data, active means normalized growth mostly below about 0.91 (no sharp cut-off); inconclusive means no clear call, values can overlap the other calls; inactive means mostly above about 0.92. Some of the results follow.
Experiment: chemical genetic growth profiling, strain panel (AID 1159580);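 further: tested at 20 µM; growth read once vehicle control cultures reached saturation at 30 °C; 1 = growth at the plate median or of vehicle wells; lower values mean less growth of the strain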
Conditions: S. cerevisiae deletion strains, growth OD

Measured: normalized growth

O=C(O)CP(=O)(O)O
inactive: locus YAL040C, strain CLN3, active compounds read low 1 | locus YCL061C, strain MRC1 (second series), active compounds read low 1 | locus YDR363W, strain ESC2, active compounds read low 1.01 | locus YER002W, strain NOP16, active compounds read low 1.01 | locus YGR229C, strain SMI1, active compounds read low 1.02 | locus YNL175C, strain NOP13, active compounds read low 1.02 | locus YNL197C, strain WHI3, active compounds read low 1.01 | locus YNL224C, strain SQS1, active compounds read low 0.993 | locus YNL322C, strain KRE1, active compounds read low 1.01 | locus YOR083W, strain WHI5 (second series), active compounds read low 1.01
